Reference: PubChem BioAssay AID602141 (Sanford-Burnham Center for Chemical Genomics, 2011)
Out of some 360,000 compounds screened, about 1,300 (0.36%) were called active. For the sample, actives were picked, then their nearest neighbours and some compounds at random. Unmarked numbers belong to inactive results.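 The calls were made as follows: active = corrected activity change at or below -50% at 5 µM; inactive = the rest.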

assay: KKLEB cell viability reduction – uHTS, fluorescence assay plates, cytotoxicity control for CF NF-kB inhibitor project, primary screen (AID 602141); details: KKLEB CF airway cells viability, ATPlite luminescence, overnight, at 5 µM, stronger effect = lower value

SMILES	activity change (cytotoxicity)
C[C@@]1([C@@H](NP(=O)(c2ccccc2)c2ccccc2)c2ccccc2)C[C@H]1CCO	15%
COCCNC(=O)CN1C2CCC1CC(O)(c1cccnc1)C2 (stereo not given)	1.5%
CC(=O)OC1C2(CC3N4C(=O)C5(CO)SSC4(CC31O)C(=O)N5C)OC(C)C(C)(C)C2=O (stereo not given)	-95% [cells stimulated with P. aeruginosa culture filtrate] (active)
O=C(CSC1c2ccccc2-c2ccccc21)N/N=C/c1ccccc1	11.7%
CCc1nc2ccccc2c(=O)n1-c1cccc(OC)c1	-1.5%
O=c1[nH]c2ccccc2n1C1CCN(C(c2ccccc2)c2nnnn2Cc2ccccc2)CC1 (stereo not given)	-106% [cells stimulated with P. aeruginosa culture filtrate] (active)
CC(Cc1ccccc1)NCCC(c1ccccc1)c1ccccc1 (stereo not given)	-16.7%
COC(=O)C1=C(c2ccc(Cl)c(C(F)(F)F)c2)C[C@@H]2CC[C@H]1N2C(=O)NC(C)C	-0.4% [cells stimulated with P. aeruginosa culture filtrate]
c1ccc(C2NCc3ccccc3-n3cccc32)cc1 (stereo not given)	-7.9%
C[C@]12CC[C@H](O)C[C@H]1CC[C@@H]1C2CC[C@]2(C)[C@@H](C3=CC(=O)OC3)[C@@H](O)C[C@]12O (stereo not given in full)	-53.3% [cells stimulated with P. aeruginosa culture filtrate] (active)
c1cncc(CNCCc2c[nH]c3ccccc23)c1	7.7%
CSCCC(c1nnnn1C(C)(C)C)N1CCC(n2c(=O)[nH]c3ccccc32)CC1 (stereo not given)	-1.4% [cells stimulated with P. aeruginosa culture filtrate]
COc1ccc(NC(=O)c2cn(CCC#N)nc2-c2ccc([N+](=O)[O-])cc2)cc1	-13.1%
COC1C(O)C(C)OC(OC2CCC3(C=O)C(CCC4C3CCC3(C)C(C5=CC(=O)OC5)CCC43O)C2)C1O (stereo not given)	-58.4% [cells stimulated with P. aeruginosa culture filtrate] (active)
CCC(C)n1c(O)c(/C=N/Nc2nc3c(c(=O)n(C)c(=O)n3C)n2C)c(=O)[nH]c1=S (stereo not given)	-14.1%
CC(=O)NCC1=C(c2ccc3ccccc3c2)C[C@@H]2CC[C@H]1N2Cc1ccco1	-7.6%
Cc1ccc(C(C)C)c(OCC(=O)N2CCN(CC(=O)N3CCOCC3)CC2)c1	-1.3% [cells stimulated with P. aeruginosa culture filtrate]
CCc1cccc2c(C#N)cn(CC(=O)N3CCOCC3)c12	3.2%
Cc1ccc(CN2CCCC(C(=O)c3ccc4c(c3)OCO4)C2)cc1C (stereo not given)	-12.8%
CC1([N+](=O)[O-])COP(=O)(Nc2ccc(F)cc2)OC1 (stereo not given)	8.2% [cells stimulated with P. aeruginosa culture filtrate]
CC12CCC(O)CC1CCC1C2CCC2(C)C(C(=O)CC(O)C(F)(F)F)CCC12 (stereo not given)	3.6% [cells stimulated with P. aeruginosa culture filtrate]
O=c1[nH]c(CN2CC=C(c3ccccc3)CC2)nc2scc(-c3cccs3)c12	0.9%
Cc1c(Oc2cc(NN3CCCCC3)c([N+](=O)[O-])cc2[N+](=O)[O-])cccc1[N+](=O)[O-]	-5.7%
CCCCCCCCCCCCn1ccc(=N)cc1	-61.1% (active)
O=c1[nH]c2ccccc2n1C1CCN(C(c2ccnc3ccccc23)c2nnnn2Cc2ccccc2)CC1 (stereo not given)	-13.5% [cells stimulated with P. aeruginosa culture filtrate]
CC1=C(C(=O)Nc2ccccc2)S(=O)(=O)CCO1	-6%
CC1=C(C(=O)Nc2ccccc2)SCCO1	-58.9% (active)
Cc1nn(Cc2ccccc2Cl)c(Cl)c1C(=O)OC(C(=O)NC(N)=O)C(C)C (stereo not given)	-1.6%
CCOc1cccc(=NC2CCCCC2)c2c(C)[nH]c(C)c12	4.1%
Cc1ccc2c(c1)C1CN(C)CCC1N2C(=O)Cn1nnc(-c2ccccc2F)n1 (stereo not given)	2%
